Reference: PubChem BioAssay AID651558 (National Center for Advancing Translational Sciences (NCATS), 2012)
Screen size: about 1,200 compounds; about 480 (40%) were called active. Not shown: some 29% with an inconclusive outcome. Calls come from the whole dose curve; as a rule, active = well fitted inhibition curve with a large enough effect; inconclusive = small, poorly fitted or top-dose-only effect; inactive = no such curve, though single readings can be large or run the other way. The list shows a part of the results.
% is set by controls: 0 for no effect and ±100 for the full control effect; potency is the fitted concentration of half-maximal effect.

Experiment: qHTS Assay to Find Inhibitors of Chronic Active B-Cell Receptor Signaling: Hit Validation in Primary Screen; note: nearly all actives have a fitted effect of over 75% in size
Details: ABC-DLBCL IkB-luc/CBR ratio luminescence, 4 h; series mostly up to 46.1 µM; activity change, negative = inhibition: at the top concentration
Text: Diffuse large B-cell lymphoma (DLBCL) is the most common category of non-Hodgkin lymphoma, with ~20,000 new cases per year in the United States. DLBCL should be regarded as a collection of different neoplasms. Microarray gene expression analysis has defined two principal types of DLBCL, named for their similarity to normal B cell stages or activation states: a germinal center B-cell (GCB) type, and an activated B-cell (ABC) type. In ABC-DLBCL, a constitutive high-level activity of the NF-kappaB family of transcription factors has been observed (1) and NF-kappaB target genes are more highly expressed in ABC primary tumors than in GCB tumors. Functional studies have shown a constitutive high-level activity of the IkappaB (inhibitor of kappa-B) kinase (IKK) complex. […] Further analysis of DLBCL primary tumors for NF-kappaB target gene expression imply that although CARD11 is required for constitutive IKK activity in all ABC-DLBCL lines, mutations in CARD11 may be the root cause of IKK activation only in lines or tumors with such mutations. In other words, CARD11 mutations may explain NF-kappaB activation in only 10% of ABC-DLBCL cases. […] This process has been termed 'chronic active BCR signaling' (CABS). The goal of this screen is to find small-molecule inhibitors of the CABS pathway found in ABC-DLBCL lines using a cell-based assay that measures IkappaBalpa stability, which has already been extensively validated in the OCI-Ly3 line (PubChem AID:445; REF: 4). […] A cell-sensor assay for I-kappa-B-alpha stabilization has been developed. The assay uses green (CBG68) and red (CBR) emitting beetle luciferases [Chroma-GloTM developed by Promega Corp.] where the green luciferase is fused to IkappaBalpha and the red luciferase is present in its native state. Both luciferase genes are stably present in the TMD8 human ABC DLBCL cell line, but their expression is under the control of tetracycline-inducible promoters. Following the addition of doxycycline to induce expression of the luciferases, the green luminescence in control cultures rises only slowly because the CBG fusion partner IkappaBalpha is targeted by IKK activity for rapid degradation. In contrast, green luminescence rises rapidly in the presence of proteasome inhibitors or IKK inhibitors. The rise in red luminescence of CBR is not affected by proteasome or IKK inhibitors, and serves as normalization for cell number and nonspecific effects. Compounds were screened as a concentration-titration series that ranged from 46 uM to 3 nM. NIH Molecular Libraries Probe Production Network [MLPCN] NIH Chemical Genomics Center [NCGC] MLPCN Grant: R03 DA031086 PI Name: Dr. R. Eric Davis
Cells were seeded in 1536-well plates at 5000 cells/4uL in IMDM medium containing 0.5% FBS, w/o phenol red, 1% penicillin/streptomycin. Then, 23 nL of compounds or DMSO were delivered to each well using a pin tool. One uL 20ng/ml doxycycline was then dispensed into white solid 1536-well plates and the plates were incubated at 37C/5% C02 in a cell incubator for 4 hrs. Then 4 uL luminescent substrate mix (in-house prepared: 150 mM Tris-Cl, pH 7.6, 3 mM MgCl2, 1% Triton X-100, 5 mM DTT, 0.2 mM CoA, 0.15 mM ATP, 5 mM D-luciferin, final concentrations) was added to each well. The plate was incubated at r.t. for 10-15 min. The plates were measured on a ViewLux plate reader for green luminescence (540/20 nm filter) and red luminescence (618/8 nm filter). The green and red luminescent signals were corrected for red and green luminescence filter overlap using previously determined filter calibration constants (determined using the procedure outlined in the Promega Technical Manual; REF 4). The %Activity was determined from the ratio of corrected green/red luminescent values. MG132 were used as control. Green luminescent and ratio %Activity was determined by normalizing to the difference in signal between basal cells (0% Activity) and cells incubated with 10 uM of the proteasome inhibitor MG-132 (100% Activity). […]
With `O=C1C(=O)c2cccc3cccc1c23` the Potency was 18.4 µM (active).
In the case of `COc1cc2c(c(OC)c1OC)-c1ccc(O)c(=O)cc1C(NC(C)=O)CC2` (stereo unspecified), the Potency is reported as 0.231 µM (active).
For `COc1ccc(C(=O)Oc2cccc3cccnc23)cc1S(=O)(=O)N1CCOCC1`, the “activity change, negative = inhibition” value was -4.8% (inactive).
In the case of `C/C(=N\N1CCCCC1)c1c(O)[nH]c(=O)[nH]c1=O`, the “activity change, negative = inhibition” value is reported as -16.6% (inactive).
With `COc1cc2c(c(OC)c1OC)-c1ccc(O)cc1[C@@H](NC(C)=O)CC2` the Potency was 0.461 µM (active).
For `COc1ccc(C=C2C(=O)N(C)C(=O)N(C)C2=O)cc1COc1ccc(NC(C)=O)cc1`, the “activity change, negative = inhibition” value was -14.9% (inactive).
With `CCc1ccccc1N1C(=O)/C(=C/c2ccc(N3CCN(C)CC3)o2)C(=O)NC1=S` the “activity change, negative = inhibition” value was 27.4% (inactive).
In the case of `COc1cc([C@@H]2c3cc4c(cc3[C@H](O)[C@H]3COC(=O)[C@H]23)OCO4)cc(OC)c1OC`, the Potency is reported as 0.0461 µM (active).
For `CC[C@]12CC[C@H](O)CC1=CCC1C2CC[C@]2(C)C(=O)CCC12` (stereo partly specified), the “activity change, negative = inhibition” value was -9.41% (inactive).
For `Cc1cc(C)c(C(=O)CN2CCOCC2)c(C)c1`, the “activity change, negative = inhibition” value was -10.1% (inactive).
With `COc1cc(C2c3cc4c(cc3CC3COC(=O)C32)OCO4)cc(OC)c1OC` (stereo unspecified) the “activity change, negative = inhibition” value was 56.7% (inactive).
With `O=c1c2ccccc2[se]n1-c1ccccc1` the Potency was 20.6 µM (active).
In the case of `CCCCOCCCn1c(N)c(C(=O)OCCOC)c2nc3ccccc3nc21`, the “activity change, negative = inhibition” value is reported as 7.36% (inactive).
For `CCC(=NCCC(c1ccccc1)c1ccccc1)c1c(O)[nH]c(=O)[nH]c1=O`, the Potency was 20.6 µM (active).
In the case of `CCNC(=O)[C@H]1O[C@@H](n2cnc3c(N)ncnc32)[C@H](O)[C@@H]1O`, the Potency is reported as 0.13 µM (active).
For `CN(C)C(=S)SSC(=S)N(C)C`, the Potency was 16.4 µM (active).
With `O=c1c2ccccc2nc(/C=C/c2ccc([N+](=O)[O-])o2)n1-c1ccc(O)cc1` the Potency was 4.11 µM (active).
For `C#CCOc1cc(C2C3=C(COC3=O)Nc3cc4c(cc32)OCO4)ccc1OC` (stereo unspecified), the Potency was 1.46 µM (active).
For `COc1ccc(-c2nn(CCC#N)cc2C(=O)Nc2ccc(C(C)=O)cc2)cc1[N+](=O)[O-]`, the “activity change, negative = inhibition” value was 81.1% (inactive).
For `C=CC[C@@H](CC/C=C/C=C/CC/C=C\[C@@H]1CSC([C@@H]2C[C@@H]2C)=N1)OC`, the Potency was 0.82 µM (active).
In the case of `COc1cc2c(cc1O)CC[C@@H]1[C@@H]2CC[C@]2(C)[C@@H](O)CC[C@@H]12`, the Potency is reported as 18.4 µM (active).
